HEK293 cAMP cs – raises cAMP in parental HEK293 cells, TSHR agonist counter-screen | AID 938 | actives 2.5% (n = 73,000) | Potency, µM (highest dose often 57.1 µM), hits mostly activators | parental HEK293 CNG cAMP sensor, membrane potential fluorescence; also: nearly all actives have a fitted effect of over 55% in size
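Parental HEK 293 cells stably expressing a cAMP-gated CNG channel were loaded with membrane potential dye containing 100 uM RO 20-1724 for 60 min. Compound added for 30 min; depolarization read as fluorescence intensity at 590 nm.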
TSHR agonist – TSH receptor (human) agonism; AID 926; HEK293-CNG-TSHR cells (CNG channel as cAMP sensor), membrane potential dye, cAMP; Potency, µM (doses to about 57.1 µM), hits mostly activators; P16473; actives 0.48% (n = 73,000); active = well fitted activation curve with a large enough effect in the main read-out, with a control signal flat, not every such curve was filed as active; inconclusive = small, poorly fitted or top-dose-only effect, or a change in a side signal; inactive = no such curve, though single readings can be large or run the other way; reference of the percent scale not stated here;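 also: the control signal comes from parental cells without the receptor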
Target sequence (P16473 whole entry, looked up): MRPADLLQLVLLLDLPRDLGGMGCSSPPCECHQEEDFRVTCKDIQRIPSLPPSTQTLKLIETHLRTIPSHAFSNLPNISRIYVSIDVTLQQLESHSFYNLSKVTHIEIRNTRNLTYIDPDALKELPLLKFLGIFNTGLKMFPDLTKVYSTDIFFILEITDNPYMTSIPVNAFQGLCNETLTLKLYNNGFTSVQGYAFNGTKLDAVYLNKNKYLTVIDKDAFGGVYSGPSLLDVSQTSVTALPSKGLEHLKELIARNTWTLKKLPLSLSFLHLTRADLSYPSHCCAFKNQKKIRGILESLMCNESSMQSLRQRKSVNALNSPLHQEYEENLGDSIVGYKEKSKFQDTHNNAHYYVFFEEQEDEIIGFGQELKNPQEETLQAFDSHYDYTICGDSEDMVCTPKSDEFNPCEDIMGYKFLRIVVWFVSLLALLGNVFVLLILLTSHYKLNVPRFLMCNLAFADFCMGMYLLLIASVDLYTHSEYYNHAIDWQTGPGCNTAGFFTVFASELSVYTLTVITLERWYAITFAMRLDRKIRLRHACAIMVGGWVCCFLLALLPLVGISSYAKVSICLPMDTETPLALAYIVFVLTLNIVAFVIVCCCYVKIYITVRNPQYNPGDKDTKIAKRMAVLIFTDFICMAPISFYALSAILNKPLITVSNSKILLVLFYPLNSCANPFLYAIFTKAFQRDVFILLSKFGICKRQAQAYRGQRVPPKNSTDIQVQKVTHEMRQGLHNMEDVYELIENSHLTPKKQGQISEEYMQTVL
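HEK 293 cells stably expressing TSHR and a cAMP-gated CNG channel; parental CNG-only cells as counterscreen. Cells preloaded 60 min with membrane potential dye plus 100 uM RO 20-1724, then compound 30 min; fluorescence read at 590 nm.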
ERK AVP inh – inhibitors of vasopressin-stimulated ERK signaling pathway; AID 995; Potency, µM (doses to about 57.5 µM), actives largely listed as inhibitors; actives 0.99% (n = 72,000); HEK293-V1b, vasopressin-stimulated pERK AlphaScreen; also: nearly all actives have a fitted effect of over 55% in size
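HEK293 cells stably expressing V1b receptor, seeded overnight in 1% FBS, were treated with compounds for 30 min at 37C, then stimulated 5 min with 25 nM vasopressin; phospho-ERK read by AlphaScreen SureFire after lysis.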
CRE-bla Fsk – alters forskolin-stimulated CRE reporter signaling in CHO cells; CHO CRE-bla reporter (cAMP response element driving beta-lactamase), forskolin EC10, beta-lactamase ratio; actives 2.5% (n = 71,000); Potency, µM (top dose mostly 38.2 µM), actives largely listed as activators; active = well fitted activation curve with a large enough effect in the signal ratio, with a control signal flat, not every such curve was filed as active; inconclusive = small, poorly fitted or top-dose-only effect, or effect the other way, or a change in a side signal; the % refers to the signal ratio
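AC50 values, positive or negative, reflect shifts in EC10 NKH 477-induced CRE-bla reporter activity in CHO cells. Incubation lasted 3 h at 37 °C before CCF4 substrate (2 h, room temperature) and ratiometric 460/530 nm reading.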
Large screens that a line does not name were inactive. Hits are enriched below; roughly 6% of the tested compounds scored in any of these assays. Unless noted, calls follow the shape of the dose curve; as a rule, active = well fitted curve in the direction sought with a large enough effect; inconclusive = small, poorly fitted or top-dose-only effect, or another doubt; inactive = no such curve, though single readings can be large; an effect the other way counts as inactive or inconclusive.

COc1ncc2nc(-c3ccccc3)c(=O)n(C)c2n1	none
Cc1nc2oc3c(NCc4ccccc4)ncnc3c2c2c1COC(C)(C)C2	ERK AVP inh inconclusive, CRE-bla Fsk 5µM
CCOc1ccc2nc(NC(=O)Cn3cnc4c3c(=O)n(C)c(=O)n4C)sc2c1	TSHR agonist inconclusive, CRE-bla Fsk inconclusive
CCn1c(SCC(=O)N2CCCc3ccccc32)nc2ccccc2c1=O	HEK293 cAMP cs 10µM, TSHR agonist inconclusive, CRE-bla Fsk inconclusive
Cc1cc(C)cc(N(CC(=O)O)S(=O)(=O)c2cccnc2)c1	none (no result: ERK AVP inh)
c1ccc(OCCn2c(-c3ccco3)nc3ccccc32)cc1	HEK293 cAMP cs 25µM, TSHR agonist inconclusive (no result: ERK AVP inh, CRE-bla Fsk)
CCOc1ccc2nc(NC(=O)Nc3cccs3)sc2c1	ERK AVP inh 32µM, CRE-bla Fsk inconclusive
CO[C@H]1COC(=O)C/C=C\[C@@H](C)COC(=O)[C@@H](CCSC)NC(=O)C/C=C\[C@@H]1C	none (no result: CRE-bla Fsk)
COc1ccc(CNc2ncncc2-c2ccccc2CN(C)C)c(OC)c1	none
O=c1c(-c2cccc(F)c2)nc2cncnc2n1-c1ccccc1	HEK293 cAMP cs inconclusive, TSHR agonist inconclusive, CRE-bla Fsk inconclusive
CN(C)CCCN1c2ccccc2C(C)(C)c2ccccc21	none
CCCCCCNc1c(C(=O)OCC)c(=O)[nH]c2ccccc12	HEK293 cAMP cs inconclusive, TSHR agonist inconclusive, CRE-bla Fsk 4µM
CCC(=O)NCCc1cc2cc(C)c(C)cc2[nH]c1=O	none (no result: TSHR agonist)
O=C(Nc1ccccc1)N1CCCC2(CCN(C(=O)c3cccc(F)c3)CC2)C1	TSHR agonist 25µM
C[C@H]1/C=C\CC(=O)OC[C@H](C)C(=O)N2CCC[C@@H]2C(=O)OC1	none (no result: TSHR agonist, CRE-bla Fsk)
CCOC(=O)CSc1nc2ccccc2c(=O)n1CC1CCCO1 (centres undefined)	HEK293 cAMP cs 16µM, TSHR agonist inconclusive, CRE-bla Fsk inconclusive
COc1cccc2oc(-c3ccccc3)cc(=O)c12	none (no result: HEK293 cAMP cs, TSHR agonist, CRE-bla Fsk)
O=C(c1cc(C(F)(F)F)cc(C(F)(F)F)c1)N1CCC2(CC1)CN(c1ccccc1)C2	none
CCc1cc(=O)oc2cc3oc(C)c(C)c3cc12	HEK293 cAMP cs 25.1µM, TSHR agonist inconclusive, CRE-bla Fsk inconclusive
Nc1cc(Cl)c([N+](=O)[O-])cc1O	none
O=C(CC(=O)N1CCN(c2ccccn2)CC1)Nc1ccc2nc3n(c(=O)c2c1)CCCCC3	CRE-bla Fsk 7.9µM
O=C(NCc1ccco1)c1cc(-c2cccnc2)nc2ccccc12	ERK AVP inh inconclusive
C[C@@H](C(=O)Nc1ccc2ccccc2c1)[C@H]1C[C@]1(C)[C@H](NC(=O)c1cnccn1)c1ccccc1	HEK293 cAMP cs 16µM, TSHR agonist inconclusive
Cc1cccc(NC(=O)C2CCN(S(=O)(=O)c3cccc4cccnc34)CC2)n1	ERK AVP inh 10µM
Cc1ccc2nc(NC(=O)C3CCN(S(=O)(=O)c4cccs4)CC3)sc2c1	ERK AVP inh 25.1µM, CRE-bla Fsk inconclusive
CCCCOC(=O)C1=C(C)Nc2ncnn2C1c1ccc(OC)c(OC)c1OC (centres undefined)	none
CCC/C=C(\CCC)C(NC(=O)Oc1ccc(F)cc1)c1ccc(C(=O)OC)cc1 (centres undefined)	HEK293 cAMP cs inconclusive, TSHR agonist inconclusive
CCOc1ccccc1NC(=O)CSc1ncnc2c1oc1ccccc12	HEK293 cAMP cs 25µM, TSHR agonist inconclusive, CRE-bla Fsk 0.63µM
N[C@@H](Cn1cc(I)c(=O)n(Cc2ccc(C(=O)O)cc2)c1=O)C(=O)O	HEK293 cAMP cs inconclusive, TSHR agonist inconclusive
COC(=O)[C@@H]1C[C@@H]2CC[C@@H](O)C[C@@H]2N1CC1CCCCC1	none (no result: HEK293 cAMP cs, TSHR agonist, CRE-bla Fsk)
CCC[C@@H]1C[C@@]1(CCC)C(NP(=O)(c1ccccc1)c1ccccc1)c1ccc(Cl)cc1 (some centres undefined)	HEK293 cAMP cs 13µM, TSHR agonist inconclusive
COc1cccc(Nc2ncc3nc(C)c(=O)n(CCc4ccccc4)c3n2)c1	HEK293 cAMP cs inconclusive, TSHR agonist inconclusive, CRE-bla Fsk 5µM
COc1cc(C(=O)Oc2ccccc2N)cc(OC)c1OC	TSHR agonist 3.16µM, CRE-bla Fsk inconclusive
Cc1ccc(-n2nnc3c(=O)n(Cc4cccc(C)c4)cnc32)cc1	CRE-bla Fsk inconclusive (no result: TSHR agonist, ERK AVP inh)
CN(C)c1ncc2nc(CCc3ccccc3)c(=O)n(CCc3ccccc3)c2n1	HEK293 cAMP cs inconclusive, TSHR agonist inconclusive, CRE-bla Fsk 4µM
Cc1cccc(CNc2cc(-c3c(C)noc3C)ncn2)c1	CRE-bla Fsk inconclusive
COc1ncc2ncc(=O)n(Cc3cccs3)c2n1	HEK293 cAMP cs inconclusive, TSHR agonist inconclusive
Cc1cccc(OCCn2c(NC(=O)c3ccco3)nc3ccccc32)c1	HEK293 cAMP cs 32µM, TSHR agonist inconclusive
COc1ccc(OC)c(NC(=O)CSc2nc3c(c(=O)n(C)c(=O)n3C)n2C)c1	CRE-bla Fsk 2µM
COc1cc(C(=O)N2CCN(c3cc(Cl)ccc3Cl)CC2)cc(OC)c1OC	CRE-bla Fsk 2.5µM (no result: ERK AVP inh)
COc1ccc(OCc2nnc3n2N=C(c2ccc(C)cc2)CS3)cc1	HEK293 cAMP cs inconclusive, TSHR agonist inconclusive, CRE-bla Fsk inconclusive
COC(=O)C1=C(C)Nc2nc(-c3ccccc3)nn2C1c1ccc(C)o1 (centres undefined)	HEK293 cAMP cs inconclusive, TSHR agonist inconclusive, CRE-bla Fsk 12.6µM
O=C(Nc1nc2ccccc2n1CCOc1ccccc1)c1ccco1	HEK293 cAMP cs 25µM, TSHR agonist inconclusive, ERK AVP inh inconclusive
OCCSc1nc(-c2cccnc2)nc2ccccc12	ERK AVP inh inconclusive, CRE-bla Fsk 6.31µM
COCCn1nnnc1C(c1ccc(Cl)cc1)N1CCSCC1 (centres undefined)	HEK293 cAMP cs 16µM, TSHR agonist inconclusive
Cc1nc(Nc2ccccc2)c2nc(-c3ccccc3)n(CCN3CCOCC3)c2n1	CRE-bla Fsk 7.9µM
CN(c1ccc(C(=O)Nc2nccs2)cc1)S(=O)(=O)c1ccccc1	HEK293 cAMP cs 31.6µM, TSHR agonist inconclusive, ERK AVP inh inconclusive
O=C(CSc1nc2scc(-c3ccco3)c2c(=O)n1-c1ccccc1)NCC1CCCO1 (centres undefined)	TSHR agonist 31.6µM, ERK AVP inh inconclusive, CRE-bla Fsk inconclusive
N=C(N)SCc1cccc(-c2nc3ccccc3c(=O)o2)c1	none
CC(=O)OCC(=O)[C@@]1(O)CCC2C3CC[C@H]4CC(O)CC[C@@]4(C)C3C(=O)C[C@]21C (some centres undefined)	none (no result: HEK293 cAMP cs, TSHR agonist, CRE-bla Fsk)
CN1CCN(S(=O)(=O)c2cccc(C(=O)Nc3sc4c(c3C(N)=O)CCCC4)c2)CC1	CRE-bla Fsk 0.794µM
CN(C)c1ccc(-c2nn3c(-c4ccncc4)nnc3s2)cc1	none
CCOC(=O)c1cc2c(=O)n3ccccc3nc2n(CCOC)c1=NC(=O)C(C)(C)C	CRE-bla Fsk 10µM
COc1ccc(Oc2ncc3nc(-c4ccc(OC)cc4)c(=O)n(CCC#N)c3n2)cc1	HEK293 cAMP cs inconclusive, TSHR agonist inconclusive, CRE-bla Fsk inconclusive
